Over roughly 4,100 sequences, “arbitrary fluorescence units” has its median near 780; the highest 2% begin near 22,000. The sample holds the highest values, similar sequences and a random draw of the others, so the mix is not that of the screen.

The target in the assay is T1, ETS1 (UniProt P14921).
T1 sequence: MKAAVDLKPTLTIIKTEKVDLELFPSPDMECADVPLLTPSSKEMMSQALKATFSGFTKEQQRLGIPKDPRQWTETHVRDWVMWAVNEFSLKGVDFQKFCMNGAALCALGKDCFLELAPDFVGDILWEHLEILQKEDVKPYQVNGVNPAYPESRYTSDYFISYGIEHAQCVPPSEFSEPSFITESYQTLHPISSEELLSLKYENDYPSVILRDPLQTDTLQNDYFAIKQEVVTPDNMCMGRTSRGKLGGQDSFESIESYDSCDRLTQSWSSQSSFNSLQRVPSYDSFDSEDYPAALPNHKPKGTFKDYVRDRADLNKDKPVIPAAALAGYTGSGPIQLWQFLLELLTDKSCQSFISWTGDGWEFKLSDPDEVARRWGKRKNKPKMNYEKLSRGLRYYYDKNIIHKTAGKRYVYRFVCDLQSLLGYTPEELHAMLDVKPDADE
Nature of the assay: ETS1 binding intensity (PBM fluorescence), ETS1 alone (arbitrary fluorescence units); higher = stronger binding. The note with it: ETS1 concentration 1 nM; RUNX1 concentration 0 nM. The protocol:
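gcPBM on 36-bp genomic-derived probes (partner site mutated) containing one ETS1 site and no RUNX1 site. Recombinant human ETS1 (1 nM) was incubated alone or with RUNX1 (25 nM) and detected by anti-ETS1 antibody fluorescence. Values are medians over 4 replicate spots (not normalised). The probes sit in constant array flanks that are not printed.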
For CTTTTTGGTCTGCCAGGCACGGATTTCCGCCCACTC, the ETS1 binding intensity came out at 1270.

TCTCCCTGCCCGCGAGTCAAAGCCACTTCCTTTTCC came in with an ETS1 binding intensity of 917.

For the sequence TGTGTAATCCCCACGACAACCTAGGAAGTGGGAAAA, the ETS1 binding intensity came out at 410.

For the sequence TTTCTGACTTCCTGTGTGCTTCAGAAACCCCAATGA, the ETS1 binding intensity worked out at 25100.

As to CTTGGGGTCCCCTCGGGTGGTGGCAGGATGTAGGTA, the ETS1 binding intensity turned out to be 480.

Sequence CGTACGCGCACTTCCGGTCTTTGTGACTTGCAGCTC came in with an ETS1 binding intensity of 38700.

For AACACTATTTCCTTTCTTGCTGCTCACATTTTAACA, the ETS1 binding intensity turned out to be 4990.

The sequence GAAGGGAGGAAGCCTGAGAACTGTTGTCTCCTGAAG returned an ETS1 binding intensity of 424.

In turn, CACGGTCTTTGCCGCTCAGCTTCCCGGAGTCCGCGC showed an ETS1 binding intensity of 458.

Regarding CGGAGAGCTCGCGGCAATTCCGTTTCCCCGCCCTTT, the ETS1 binding intensity amounted to 404.

TGCTTCCGGCGGGCGCTTGCTCCCCGAGGTCGGCAA returned an ETS1 binding intensity of 24800.

Sequence TTGGCCTGGGCTCTGGGCCACTTCCTGTGCTCTCCA had an ETS1 binding intensity of 5490.

With GGCCTACGGGAGGGCCCGCCTTGGCTGCTTCCGCAG, the ETS1 binding intensity amounted to 310.

Take CTGAAACAGGAAACAGACAAAGTCACAAGGTTCGCA: the ETS1 binding intensity amounted to 5430.

As to AGCACCCCATTCTACACCTCCAGCTCATCCTGCGTC, the ETS1 binding intensity turned out to be 389.

Take CTTTCTGTCGAGGTCAGGTTTCCTCTCCTTTATGAA: the ETS1 binding intensity turned out to be 437.

TACAGCTTCCTTCACCCCACTTGGGGCCTGGGTTAC returned an ETS1 binding intensity of 1140.

With TGGAGCTGTTACGGGGTCCGCGGGGAAGTCTTGGCA, the ETS1 binding intensity came out at 364.

TCAGGAGCCACGGACGGGCGGGGCTTCCGGGAGCAA registered an ETS1 binding intensity of 1170.

For the sequence GTGTCCTGTGCTCTCCTCTGCGCCACTTCCCTGCCT, the ETS1 binding intensity is 623.

With GTAGGGCCGGACGGCAGGCTCCGGGATAGCGCCACG, the ETS1 binding intensity is 416.

For the sequence CTTATCAACTACCAAGAGACATTTCCCCTTTGTACT, the ETS1 binding intensity came out at 558.

In turn, TGTCATCCCGGAAACTGATAACAAGACCTCGAGTCA returned an ETS1 binding intensity of 4740.

Turning to CACCTGACTACAAGGCACACGAACATCCTTATCACA, the ETS1 binding intensity worked out at 655.

Sequence GAACTTCCGGGACCACGTGACGTAGAACTACAACAA returned an ETS1 binding intensity of 32800.

In turn, GGTGACGTCAACGCGTTCACCAGCCCGGAAGTGCGC yielded an ETS1 binding intensity of 1230.

The sequence CCACCGTGCTGTAAACTGCACTTCCTCACTTAGCAC returned an ETS1 binding intensity of 870.

CTGCTTGAGGGTGGAGGGGAGCTTCCGAAGGAGGCC gave an ETS1 binding intensity of 536.

Sequence GCTGCTTCCGGCCGCTGGTCGCAGGGCTGAGGGACT gave an ETS1 binding intensity of 26400.

Take GCGCACTTCCGGGCTGGTGAACGCGTTGACGTCACC: the ETS1 binding intensity came to 35400.

Take GCAGGACTTCCTGTGTTGTGCTAACCCCAAATTACA: the ETS1 binding intensity is 22100.

Take GGGGCGATTACAGAACGGGTAACTCAGGATGATTCA: the ETS1 binding intensity stood at 541.

CACCCAAGGATATGCTTTTTTTTGGCAAGTCACATC came in with an ETS1 binding intensity of 604.

Consider GGCTCTGCCGTCCGCTGACAGGAAGACGCTGACGAC, for which the ETS1 binding intensity came out at 973.

For the sequence CGTGTCCACGGGGACCGAAAGTGGCGTCCGGCGCAA, the ETS1 binding intensity is 354.
